PubChem BioAssay (NCATS)
Results filed as inconclusive are left out. The source made the active and inactive calls. Calls follow the shape of the dose curve; as a rule, active = well fitted curve in the direction sought with a large enough effect; inconclusive = small, poorly fitted or top-dose-only effect, or another doubt; inactive = no such curve, though single readings can be large; an effect the other way counts as inactive or inconclusive.

Biological target: Cellular tumor antigen p53 (Homo sapiens) (UniProt P04637)
Sequence (P04637 whole entry, looked up): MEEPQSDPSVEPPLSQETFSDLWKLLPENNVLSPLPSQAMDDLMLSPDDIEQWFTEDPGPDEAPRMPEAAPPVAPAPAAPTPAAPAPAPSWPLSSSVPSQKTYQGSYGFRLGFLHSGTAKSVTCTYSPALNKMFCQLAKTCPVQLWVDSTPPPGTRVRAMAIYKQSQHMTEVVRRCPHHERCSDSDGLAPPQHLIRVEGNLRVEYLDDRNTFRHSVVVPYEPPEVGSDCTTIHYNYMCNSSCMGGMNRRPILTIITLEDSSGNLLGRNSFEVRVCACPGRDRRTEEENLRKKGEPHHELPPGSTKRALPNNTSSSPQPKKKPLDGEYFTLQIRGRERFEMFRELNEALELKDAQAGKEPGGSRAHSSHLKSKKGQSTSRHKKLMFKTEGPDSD
Experiment: Primary qHTS for small molecule compounds that upregulate eGFP-tagged delta133p53alpha (in N-terminal) cells. (AID 2060322);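 also: cells pre-induced with doxycycline then dosed without doxycycline; 0% = DMSO vehicle and 100% = reference activator; nearly all actives have a fitted effect of over 75% in size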
Settings: NCI-H358 eGFP-delta133p53alpha fluorescence, 24 h; activation: stronger effect = higher value
Method in brief: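 NCI-H358 cells pre-induced 24 h with 10 ng/ml doxycycline for eGFP-delta133p53alpha, plated dox-free and exposed 24 h at 37C to titrated compounds. Fixed, Hoechst-stained; gated GFP peak intensity by laser scanning cytometry, normalized to DMSO (0%) and 57.5 uM 5-azacytidine (100%).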

Row | SMILES | activation
1 | CCCN(CCC)CCc1ccc(OC)c(OCCc2ccccc2)c1 | -1% (inactive)
2 | C=C1[C@@H]2CC[C@@]3(C)[C@H](c4ccoc4)OC(=O)C[C@]13O[C@H]1CC(=O)C(C)(C)[C@H](C(OC(C)=O)C(=O)OC)[C@]12C (stereo partly specified) | -8.4% (inactive)
3 | CN1[C@H]2C[C@H](OC(=O)[C@H](CO)c3ccccc3)C[C@@H]1[C@@H](O)C2 | 1.67% (inactive)
4 | C[C@H](Nc1ncnc2nc[nH]c12)c1nc2ccc(F)cc2c(=O)n1-c1ccccc1 | 11.6% (inactive)
5 | Cc1sc2c(c1C)C(c1ccc(Cl)cc1)=NC(CC(=O)OC(C)(C)C)c1nnc(C)n1-2 (stereo unspecified) | 7.64% (inactive)
6 | CC(C)(O)[C@H]1O[C@H]2CC[C@@]3(C)[C@@](O)(CC[C@H]4Cc5c([nH]c6ccccc56)[C@@]43C)C2=CC1=O | 3.82% (inactive)
7 | Fc1cc(F)c2c(c1)[C@H]1C=CC[C@H]1C(c1cccnc1)N2 (stereo partly specified) | 2.39% (inactive)
8 | CC[C@H]1CN2CC[C@H]1C[C@@H]2[C@@H](O)c1ccnc2ccc(OC)cc12 | 17.9% (inactive)
9 | COC1=CC(=O)O[C@@H](/C=C/c2ccccc2)C1 | -10.7% (inactive)
10 | CNC(=O)c1cc(C#N)cc(C)c1NC(=O)c1cc(Br)nn1-c1ncccc1Cl | 18.3% (inactive)
11 | CC(=O)OC1CC(O)C(C)(C)C2CC(OC(C)=O)C3(C)C(CCC4(C)C(c5ccoc5)C(=O)C5OC543)C12C (stereo unspecified) | -13% (inactive)
12 | CCCCCn1cc(C(=O)c2cccc3ccccc23)c2ccccc21 | 20.5% (inactive)

Biological target: Aldehyde dehydrogenase, mitochondrial (Homo sapiens) (UniProt P05091)
Experiment: qHTS for Inhibitors of the Aldehyde Dehydrogenase Family (ALDH2) Primary screen (AID 2061308);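 also: plate controls were vehicle for no effect and reference inhibitor for full effect; nearly all actives have a fitted effect of over 55% in size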
Settings: ALDH2 enzyme inhibition qHTS, 1536-well; series mostly up to 56 µM; activity change, negative = inhibition: at the top concentration

Row | SMILES | activity change, negative = inhibition
13 | Cc1ccc(Cn2nc(C(=O)N[C@@H]3C(C)(C)[C@@H]4CC[C@@]3(C)C4)cc2-c2ccc(Cl)c(C)c2)cc1 | -4.28% (inactive)
14 | COc1ccsc1CNCC[C@@]1(c2ccccn2)CCOC2(CCCC2)C1 | 3.8% (inactive)
15 | C=C1CC[C@H]2[C@@H](/C=C(\C)C(=O)[C@@]3(OC(C)=O)C[C@H](C)[C@H](OC(=O)c4ccccc4)[C@@H]3[C@H]1OC(C)=O)C2(C)C | -11.7% [at 28 µM] (inactive)
16 | COC(=O)[C@@]1(C)C(=O)C=C[C@]2(C)c3c(O)cc(C(C)C)cc3[C@H](O)[C@@H](OC(C)=O)C12 (stereo partly specified) | -6.35% [at 28 µM] (inactive)
17 | COC(=O)C12C(=O)C(C)(O)C(=O)C1(C)C(C)=CC1C34CCC(OC3=O)C(C)(CO)C4CCC12C (stereo unspecified) | -4.26% [at 28 µM] (inactive)
18 | CN1C(=O)c2ccccc2NC(=O)[C@]12O[C@@H]2c1ccccc1 | -3.86% (inactive)
19 | C[C@]12CC[C@H](O[C@@H]3O[C@H](CO)[C@@H](O)[C@H](O)[C@H]3O[C@@H]3O[C@H](CO)[C@@H](O)[C@H](O)[C@H]3O)CC1=CC[C@@H]1[C@@H]2CC[C@]2(C)[C@@H](C3=CC(=O)OC3)CC[C@]12O | 11.4% [at 16.9 µM] (inactive)
20 | C[C@]12CCC(=O)C=C1CC[C@@H]1[C@@H]2[C@@H](O)C[C@]2(C)C(=O)CC[C@@H]12 | 0.844% (inactive)
21 | CN1C(=O)N(c2ccc(C#N)c(C(F)(F)F)c2)C(=O)[C@@]1(CO)c1ccccc1 | 11.6% (inactive)
22 | C[C@]12CC[C@H](OC3OC(CO)C(O)C(O)C3OC3OC(CO)C(O)C(O)C3O)C[C@@H]1CC[C@@H]1C2CC[C@]2(C)[C@@H](C3=CC(=O)OC3)CC[C@]12O (stereo partly specified) | 14.1% [at 16.9 µM] (inactive)
23 | CC(C)C1(OO)C=C2C(=O)CC3C(C)(C(=O)O)CCCC3(C)C2CC1 (stereo unspecified) | -1.29% (inactive)
24 | CCC(C)(O)C1(C(=O)O)COC(=O)C1 (stereo unspecified) | -1.72% [at 81.8 µM] (inactive)
25 | C/C=C(\C)C(=O)OC1CC2C(CC=C3CC(OC4CC(OC)C(OC5CC(OC)C(OC6OC(C)C(OC7OC(CO)C(O)C(O)C7O)C(OC)C6O)C(C)O5)C(C)O4)CCC32C)C2(O)CCC(C(C)=O)C12C (stereo unspecified) | 3.46% [at 16.9 µM] (inactive)
26 | CC[C@@H]1C[C@H]2CC[C@H](O2)[C@H](C)C(=O)O[C@@H](C)C[C@@H]2CC[C@@H](O2)[C@@H](C)C(=O)O[C@H](C)C[C@H]2CC[C@H](O2)[C@H](C)C(=O)O[C@@H](C)C[C@@H]2CC[C@@H](O2)[C@@H](C)C(=O)O1 | 8.39% [at 16.9 µM] (inactive)
27 | C=C(C)[C@@]12O[C@@H]1[C@@]1(C)C(=C[C@H]2O)CC[C@@H](O)[C@@H]1C | 0.272% (inactive)
28 | CCC1C2CC3C4N(C)c5ccccc5C45CC(C2C5O)N3C1O (stereo unspecified) | -2.06% (inactive)
29 | C=C1C2(C)CC3C(C)(O)C4=CC(=O)OC(C)(C)C4=CCC3(C)C13C(=O)OC(C)C3(O)C2=O (stereo unspecified) | -14% [at 28 µM] (inactive)
30 | CC(=O)C1CCC2C3CCC4C[C@@H](O)CCC4(C)C3CCC12C (stereo partly specified) | 7.55% (inactive)
31 | CC(C)[C@H](NC(=O)c1nn(Cc2ccc(F)cc2)c2ccccc12)C(N)=O | -15.1% (inactive)
32 | CO[C@@H]1[C@@H](O)[C@@H](O[C@H]2CC[C@]3(C=O)C4CC[C@]5(C)[C@@H](C6=CC(=O)OC6)CC[C@]5(O)[C@@H]4CC[C@H]3C2)O[C@@H](C)[C@H]1O[C@@H]1O[C@H](CO[C@@H]2O[C@H](CO)[C@@H](O)[C@H](O)[C@H]2O)[C@@H](O)[C@H](O)[C@H]1O (stereo partly specified) | 5.61% [at 16.9 µM] (inactive)

Row | SMILES | activity change, negative = inhibition
33 | CCC1(O)CCC2C3CCC4=CC(=O)CCC4C3CCC21CC (stereo unspecified) | 9.93% (inactive)
34 | CC12CCC3C(C1)c1c(cc(O)c(C(=O)c4ccccc4)c1OC3(C)C)O2 (stereo unspecified) | -7.54% (inactive)
35 | CC1=CC2/C=C(\C)CCC(O)C3OC(C)(C)OC3CC(=O)OC23C(=O)NC(CC(C)C)C3C1C (stereo unspecified) | -10.3% [at 28 µM] (inactive)
36 | CCOC(=O)NC(C)(C)Cc1ccc(Cl)cc1 | -7.44% (inactive)
37 | C[C@]12CC[C@H](O)CC1=CC[C@@H]1C2CC[C@]2(C)[C@@H](C3=CC(=O)OC3)CC[C@]12O (stereo partly specified) | -2.48% (inactive)
38 | C/C=C(\C)C(=O)OC1C(C)OC(OC2C(C)OC(OC3CCC4(C)C(=CCC5C4CCC4(C)C(C(C)OC6OC(COC7OC(CO)C(O)C(O)C7O)C(O)C(O)C6O)CCC54O)C3)CC2OC)C(O)C1OC (stereo unspecified) | -6.23% [at 16.9 µM] (inactive)
39 | C=C(C)[C@H]1O[C@H]2CC[C@@]3(C)[C@@](O)(CC[C@H]4[C@@H]5OC(C)(C)[C@H]6C[C@@H]7C(=C)Cc8c(Cl)cc9[nH]c(c5c9c8[C@@]76O)[C@@]43C)[C@]23O[C@@H]3[C@H]1O | -11.5% [at 16.9 µM] (inactive)
40 | CCCN(CCC)CCc1ccc(OC)c(OCCc2ccccc2)c1 | 0.45% (inactive)
41 | C=C1[C@@H]2CC[C@@]3(C)[C@H](c4ccoc4)OC(=O)C[C@]13O[C@H]1CC(=O)C(C)(C)[C@H](C(OC(C)=O)C(=O)OC)[C@]12C (stereo partly specified) | -0.234% [at 28 µM] (inactive)
42 | CN1[C@H]2C[C@H](OC(=O)[C@H](CO)c3ccccc3)C[C@@H]1[C@@H](O)C2 | 1.22% (inactive)
43 | C[C@H](Nc1ncnc2nc[nH]c12)c1nc2ccc(F)cc2c(=O)n1-c1ccccc1 | 14.8% (inactive)
44 | Cc1sc2c(c1C)C(c1ccc(Cl)cc1)=NC(CC(=O)OC(C)(C)C)c1nnc(C)n1-2 (stereo unspecified) | 9.67% (inactive)
45 | CC(C)(O)[C@H]1O[C@H]2CC[C@@]3(C)[C@@](O)(CC[C@H]4Cc5c([nH]c6ccccc56)[C@@]43C)C2=CC1=O | -0.364% [at 28 µM] (inactive)
46 | Fc1cc(F)c2c(c1)[C@H]1C=CC[C@H]1C(c1cccnc1)N2 (stereo partly specified) | -1.52% (inactive)
47 | CC[C@H]1CN2CC[C@H]1C[C@@H]2[C@@H](O)c1ccnc2ccc(OC)cc12 | 12.4% (inactive)
48 | COC1=CC(=O)O[C@@H](/C=C/c2ccccc2)C1 | 20.3% (inactive)
49 | CNC(=O)c1cc(C#N)cc(C)c1NC(=O)c1cc(Br)nn1-c1ncccc1Cl | -1.35% (inactive)
50 | CC(=O)OC1CC(O)C(C)(C)C2CC(OC(C)=O)C3(C)C(CCC4(C)C(c5ccoc5)C(=O)C5OC543)C12C (stereo unspecified) | 7.19% [at 28 µM] (inactive)
51 | CCCCCn1cc(C(=O)c2cccc3ccccc23)c2ccccc21 | -3.38% (inactive)
